Bioassay records from PubChem BioAssay.
The entries come from a sample that favours hits as a whole.
LASV entry inh – qHTS for Inhibitors of binding or entry into cells for Lassa Virus. Lassa virus pseudotype entry inhibition, cell reporter. Potency, µM (titrated, usually from 37.9 µM), for inactives: top-dose activity change, negative = inhibition, usual class: inhibitors. actives 1.2% (n = 300,000). AID 540256, 2011; calls by dose curve; tested in HEK293 cells; further: potency means the concentration at half of the fitted maximal effect; on the % scale 0 is the no-effect control and ±100 the full control effect; nearly all actives have a fitted effect of over 50% in size
CHX counter – Cycloheximide Counterscreen for Small Molecule Inhibitors of Shiga Toxin. cell reporter, cycloheximide protein synthesis inhibition counterscreen. max response, %. actives 12% (n = 300,000). AID 2314, 2010; in the data active means max response mostly above about 13%, no sharp cut-off; inactive means mostly below about 14%; further: read at 38.3 µM for the half of the compounds with a filed dose; 0% is about no effect
Marburg entry inh – qHTS for inhibitors of binding or entry into cells for Marburg Virus; actives 1.8% (n = 300,000); Marburg virus pseudotyped entry inhibition, cell reporter; AID 540276, 2011; Potency, µM (titrated, usually from 37.8 µM), inactives show at the highest dose activity change, negative = inhibition, most hits filed as inhibitors; calls by dose curve; tested in HEK293 cells; further: potency means the concentration at half of the fitted maximal effect; on the % scale 0 is the no-effect control and ±100 the full control effect
Shiga inhibitor – A qHTS for Small Molecule Inhibitors of Shiga Toxin; AID 2315, 2010; Vero cells, Shiga toxin protein synthesis inhibition reporter; actives 9.2% (n = 290,000); inhibition, % at 38.7 µM; in the data active means inhibition mostly above about 28%, no sharp cut-off; inactive means mostly below about 43%; further: 0% is about no effect
AMA1 RON2 block – qHTS for Inhibitors of AMA1-RON; Towards Development of Antimalarial Drug Lead: Primary Screen. Plasmodium falciparum AMA1 (3D7) - RON2 peptide interaction. AlphaScreen AMA1-biotinylated RON2 peptide binding. Potency, µM (series often up to 58.2 µM), without a hit: at the top dose activity change, negative = inhibition, hits mostly inhibitors. actives 0.2% (n = 360,000). AID 720542, 2013; active means well fitted inhibition curve with a large enough effect; inconclusive means small, poorly fitted or top-dose-only effect; inactive means no such curve, though single readings can be large or run the other way;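 further: potency means the concentration at half of the fitted maximal effect; 0% = vehicle wells and -100% = peptide control; nearly all actives have a fitted effect of over 45% in size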
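AMA1 (3D7) with his tag at 25 nM final met compounds first, then biotinylated RON2 peptide at 25 nM; detection used donor plus acceptor beads, 10 µg/mL apiece, read by AlphaScreen after 30 min at room temperature.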
The depositor's hits bear a star; ? = inconclusive; / = no result shown; [ ] = dose if it differs, or a comment.

SMILES | LASV entry inh | CHX counter | Marburg entry inh | Shiga inhibitor | AMA1 RON2 block
O=C(Nc1ccc(N2CCOCC2)c2nonc12)C1CCCC1 | -3.8% | 18.3* | 8.9% | 37.0 | -0.4%
CCC(C)NC(=S)N(Cc1cc2cc(C)ccc2n2nnnc12)CC(C)(C)NC(C)C (centres undefined) | / | -2.3 | / | -6.2 | 1.2%
CC(C)=CC(=O)N1CCCC(N2CCN(c3ccc(F)cc3)CC2)C1 (centres undefined) | / | 2.0 | / | / | -0.7%
CCCCNc1nc2c(S(=O)(=O)c3ccc(Br)cc3)nnn2c2ccsc12 | 24.9%[46.1 µM] | / | / | / | /
CCCc1nn(C)c(C(=O)Nc2cccc(Cl)c2)c1Cl | 1.2% | 50.5* | -2.7% | 66.5* | 18.6%
O=C(NC(=S)Nc1cccc(F)c1)c1cccc([N+](=O)[O-])c1 | / | 19.7* | / | 67.0* | 89.9%
CC(/C=N/Nc1nnc2c(n1)[nH]c1ccccc12)=C\c1ccco1 | 1.8% | 32.0* | -10.9% | 65.1 | 48.9%
Oc1ccc(/C=N/N=C/c2ccc(O)c(O)c2)cc1O | ? | 22.6* | ? | 21.0* | ?
FC(F)(F)c1ccc(-n2cnc3ccccc32)nc1 | / | 33.0* | / | 45.6* | 20.9%
Cc1cc(C)n2cc(CSc3nc4ccccc4s3)nc2n1 | 8.0% | 35.7* | ? | 39.5* | 2.8%
COc1cccc(N2C(=O)NC(=O)/C(=C/c3ccc4c(c3)Cc3ccccc3-4)C2=O)c1 | 17.5% | 19.2* | -15.3% | 40.2 | 7.6%
Cc1c(N(C)C(=O)COc2ccc3ccccc3c2)c(=O)n(-c2ccccc2)n1C | -3.4% | -6.7 | 6.0%[46.1 µM] | 11.1 | -7.1%
CCCc1cc(=O)n2[nH]c(-c3cccc(Br)c3)cc2n1 | ? | 36.1* | -4.5% | 64.1* | -5.2%
CCOC(=O)C1(Cc2cccc(Cl)c2)CCCN(C(=O)c2ccc(COC)s2)C1 (centres undefined) | ? | 20.0* | -12.6% | 23.1 | -0.6%
O=C(CNC(=O)c1cccc(F)c1)N/N=C/c1cc(Br)ccc1OC(=O)/C=C/c1ccco1 | ? | -1.9 | 18.3µM* | 14.2 | 49.3%
CCCCNC(=S)NNC(=O)c1nn(C)c(C)c1Cl | -2.3% | 28.8* | -2.8% | 73.7* | 81.3%
Cc1ccccc1CNCc1c(C(=O)O)c(C)n(Cc2ccc(F)cc2Cl)c1C | -9.7%[46.1 µM] | / | 3.1%[46.1 µM] | / | /
c1cncc(-c2nc3ccccc3s2)c1 | / | 39.0* | / | 111.5* | 11.4%
Oc1ccc(Br)cc1-c1cc(-c2ccc(Cl)cc2)n[nH]1 | -4.5% | 21.9* | -22.2% | 92.6* | 86.7%
COc1cccc(C(=O)NCCc2csc(-c3ccc(Cl)cc3)n2)c1 | 10.4%[46.1 µM] | / | / | / | /
O=C(NCCc1ccc(Cl)cc1)c1c2c(nc3ccccc13)C(=O)N(C1CCCCC1)C2 | 0.8%[46.1 µM] | / | / | / | /
CCCCOc1ccc(NC(=O)Nc2nnc(C)s2)cc1 | / | 9.7 | / | 27.7 | -0.8%
Cc1ccccc1Nc1nc(-c2sc(NC(=O)c3cccc(Cl)c3)nc2C)cs1 | / | 19.2* | -7.0% | 44.2 | /
O=C(Nc1ccc(Cl)cc1Cl)c1ccc2c(c1)OCCO2 | / | / | / | / | -5.0%
Nc1c(C(=O)Nc2ccccc2)sc2nc3c(c(-c4ccco4)c12)CCC3 | -16.3% | 18.9* | -15.2% | 47.8* | -16.1%
SMILES | LASV entry inh | CHX counter | Marburg entry inh | Shiga inhibitor | AMA1 RON2 block
COc1ccccc1C(=O)N=C1SC2CS(=O)(=O)CC2N1c1ccccc1 (centres undefined) | / | 9.8* | 0.4%[46.1 µM] | 22.4 | 10.9%
COc1ccc(-c2nnc(SCC(=O)N3CCCC3)o2)cc1 | 0.5% | 32.5* | ? | 66.6* | 5.7%
Cc1cccc(C(=O)NC2CC3CCCC(C2)N3Cc2ccccc2)c1 (centres undefined) | -11.2%[46.1 µM] | -1.0 | 3.16µM* | -11.9 | -0.5%
CC1(C)CC(=O)C(C=NCCc2ccc(O)cc2)=C(O)C1 | 2.0% | -4.7 | 11.6% | 8.6 | 0.3%
O=C(CN1CCOCC1)N/N=C/C=C/c1ccccc1 | 1.9% | 25.2* | 25.1%[46.1 µM] | 10.7 | 2.2%
O=[N+]([O-])c1cccc(-c2ccc(/C=N/NC(=S)Nc3ccccc3)o2)c1 | -4.2% | 13.8* | -5.8% | 16.2 | -6.1%
Cc1ccc(NC(=O)c2cc(S(=O)(=O)N3CCC(C)CC3)cn2C)cc1Cl | 0.2%[46.1 µM] | / | / | / | /
CCc1nc2ccccc2[nH]1 | 2.8% | -2.4 | 20.5% | -4.7 | 2.6%
CC(C)c1ccc(NC(=O)CSc2nc(=O)n(Cc3cccnc3)c3c2CCC3)cc1 | -1.5%[46.1 µM] | / | / | / | /
Fc1ccccc1-c1nc(NCc2ccco2)c2ccccc2n1 | -19.5% | -2.0 | -24.9%[46.1 µM] | -7.5 | -9.2%
COc1cccc(CN(C)C(=O)c2cc(COc3ccc4ncccc4c3)on2)c1 | ? | 0.6 | -22.5%[46.1 µM] | 16.6 | -22.4%
Cc1ccc(CCNC(=O)CN(c2ccc(C(C)C)cc2)S(=O)(=O)c2c(C)nn(C)c2C)cc1 | ? | / | 14.1%[46.1 µM] | / | /
CC1CCc2sc(C(=O)NNC(=S)NC3CC3)cc2C1 (centres undefined) | 14.1%[46.1 µM] | 20.8* | 7.6%[46.1 µM] | 24.1 | 91.6%
Nc1ccc(C(=O)N/N=C/c2cn(Cc3ccccc3)c3ccccc23)cc1 | -10.9% | 16.9* | ? | 15.8 | -21.8%
c1ccc(-n2ncc3c(NCc4ccco4)ncnc32)cc1 | ? | 52.6* | ? | 84.7* | ?
COc1ccc(NCc2ccccc2-c2nnc(-c3ccccc3)o2)cc1Cl | 6.6%[46.1 µM] | / | ? | / | /
Cc1cccc(N2CCC(N=CN(C)C)=N2)c1 | -9.8%[46.1 µM] | 41.3* | ? | 99.6* | -13.3%
CC(=O)c1cc(NC(=O)c2ccccc2)c(=O)oc1C | -1.2% | 5.9 | 8.0%[46.1 µM] | -13.3 | 7.4%
CC(C)c1ccc(NC(=O)[C@H](NC(=O)[C@@H]2Cc3ccccc3CN2)c2ccccc2)cc1 | 0.2%[46.1 µM] | 33.9* | 3.98µM* | 35.2 | 19.4%
CC1CN(C(=O)CCC(=O)NCc2ccc(Cl)cc2)c2ccccc2S1 (centres undefined) | / | -0.5 | / | -1.8 | 17.5%
CCn1cc(/C=C/C(=O)c2ccc(O)cc2)c(C)n1 | ? | 12.9* | ? | 15.2 | 12.2%
O=C(Nc1ccc2nsnc2c1)N1CCCCC1 | 13.4% | 29.5* | 20.2% | 54.8 | 3.6%
Cc1nc(SCC(=O)N2CCc3ccccc32)n[nH]1 | 15.5% | 33.1* | 7.4% | 41.1 | 0.9%
CCOc1cccc(OCCCCn2cnc3ccccc3c2=O)c1 | 20.5% | 3.7 | 17.4% | 27.6 | -21.5%
Cc1cn([C@H]2C[C@H](O)[C@@H](CCC(=O)NCCN3CCCCC3)O2)c(=O)[nH]c1=O | / | / | / | / | -4.2%
COc1cc(OC)c(OC)cc1CNCCCSc1nnnn1C | -3.5%[46.1 µM] | / | 4.2%[46.1 µM] | / | /
O=C(/C=C/c1c(F)cccc1Cl)c1ccc(F)cc1 | -9.8% | 34.7* | 14.9% | 131.9* | 3.6%
COc1cc(C)ccc1OCc1cc(C(=O)N2CCN(C3CCCCC3)CC2)no1 | / | 47.6* | / | 58.4* | -0.4%
CC1=CC2=NC(=O)/C(=C\c3ccc(-c4ccc(Cl)cc4)o3)C(=N)N2O1 | 8.4% | 17.8* | 19.5% | 0.2 | /
CCOC(=O)CSc1nc2ccc(NC(=O)CSc3nnnn3Cc3ccccc3)cc2s1 | -5.1% | -2.2 | -1.4% | -6.5 | -3.9%
